The campaign covered roughly 16,000 compounds. About 4,000 (25%) were called active. Not shown: some 26% with an inconclusive outcome. These entries were drawn from the full list. A number with no mark means an inactive call. The call rests on the fitted dose curve; in most records, active means well fitted curve in the direction sought with a large enough effect; inconclusive means small, poorly fitted or top-dose-only effect, or effect the other way; inactive means no such curve, though single readings can be large or run the other way.
Each molecule was assayed against Cytochrome P450 2C9 (Homo sapiens) (UniProt P11712) (assay: Cytochrome panel assay with activity outcomes). Conditions: recombinant CYP, pro-luciferin dealkylation, luminescence, p450-cyp2c9; series mostly up to 57.1 µM.
Cytochrome P450 2C9 (Homo sapiens), sequence (P11712 whole entry, looked up): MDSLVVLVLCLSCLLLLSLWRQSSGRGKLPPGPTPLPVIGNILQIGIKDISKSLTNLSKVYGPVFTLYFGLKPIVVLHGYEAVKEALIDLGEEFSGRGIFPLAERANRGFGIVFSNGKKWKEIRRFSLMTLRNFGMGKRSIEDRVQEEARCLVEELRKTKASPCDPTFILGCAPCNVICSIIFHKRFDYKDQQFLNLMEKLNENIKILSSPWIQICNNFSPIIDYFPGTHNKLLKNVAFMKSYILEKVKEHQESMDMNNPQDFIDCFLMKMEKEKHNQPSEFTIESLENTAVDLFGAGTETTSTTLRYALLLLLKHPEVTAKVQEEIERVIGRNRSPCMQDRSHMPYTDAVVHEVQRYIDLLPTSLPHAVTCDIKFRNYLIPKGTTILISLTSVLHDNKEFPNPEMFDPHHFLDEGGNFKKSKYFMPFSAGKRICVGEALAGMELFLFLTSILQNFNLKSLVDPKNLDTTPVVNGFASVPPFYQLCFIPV
In the case of `CO[C@]1(NC(=O)C2SC(=C(C(N)=O)C(=O)O)S2)C(=O)N2C(C(=O)O)=C(CSc3nnnn3C)CS[C@H]21` (some centres undefined), the activity, negative = inhibition is reported as 20.1% [at 25.6 µM].
Work on `COCCNc1ncnc2ccc(-c3ccc(C(=O)N(C)C)cc3)cc12` yielded an activity, negative = inhibition of -1.35% [at 2.29 µM].
In the case of `Cc1cc(=O)[nH]c(-n2[nH]c3c(c2=O)CCCC3)n1`, the AC50 is reported as “inactive”.
In the case of `CCCOc1ccc(OCCNC2CCCC2)cc1`, the AC50 is reported as “inactive”.
`CCCNS(=O)(=O)c1ccc(OCC(=O)OC)cc1` was tested, and the AC50 was 7.08 µM (active).
In the case of `COc1cccc(Cn2c(=O)c(-c3cn(C)c4ccccc34)nc3cnc(N4CCNCC4)nc32)c1`, the AC50 is reported as 20 µM (active).
With `Cc1ccc(C)c(N2CCN(C(=O)c3ccc4nc(-c5ccco5)c(-c5ccco5)nc4c3)CC2)c1` the AC50 was 7.08 µM (active).
For `COc1ccc(NC(=O)N2CC3(CCN(S(=O)(=O)c4ccccc4)CC3)C2)cc1`, the AC50 was “inactive”.
With `CCOC(=O)C1=C(c2ccccc2)OC(N)=C(C#N)C1c1ccc(Cl)s1` (centres undefined) the AC50 was “inactive”.
With `C=CCN(CC=C)C(=S)Nc1ccccc1` the AC50 was “inactive”.
Work on `CCc1c(O)c2c(c(O)c1C(C)=O)C(=O)c1c(cc(O)c(C(=O)O)c1C(=O)O)C2=O` yielded an activity, negative = inhibition of -13.4% [at 11.4 µM].
Work on `O=C(O)c1ccccc1C(=O)Nc1cc2c(cc1Br)-c1ccccc1C2=O` yielded an activity, negative = inhibition of -5.92% [at 11.4 µM].
In the case of `COc1cccc(-c2cc(C(F)(F)F)n3ncc(S(=O)(=O)c4ccccc4)c3n2)c1`, the AC50 is reported as “inactive”.
With `COc1ccc(N2CCN(CCNC(=O)c3c(C)cc(=O)oc3C)CC2)cc1` the AC50 was “inactive”.
For `CC(C)(C)c1ccc(C(=O)NCCC(=O)NCc2ccco2)cc1`, the AC50 was 2.24 µM (active).
Work on `Cc1ccc([C@@H](O)c2cnc(C)n2Cc2ccccc2)cc1` yielded an activity, negative = inhibition of -18.2% [at 11.4 µM].
With `COc1cccc(-c2ccc3ncnc(N(C)C)c3c2)c1` the activity, negative = inhibition was -9.73% [at 2.29 µM].
`COc1ccccc1CN1CCC2(CC1)CCN(C(=O)c1c(C)noc1C)CC2` was tested, and the AC50 was “inactive”.
In the case of `COc1ccc(-c2cc(C(=O)O)c3c(C)nn(-c4ccccn4)c3n2)cc1`, the AC50 is reported as “inactive”.
With `O=C(O)CN1CCN(Cc2ccc(F)cc2Cl)C1=O` the AC50 was 0.316 µM (active).
With `COc1ccccc1NC(=O)C1=C(C)Nc2nnnn2C1c1cccc(Br)c1` (centres undefined) the AC50 was 14.1 µM (active).
In the case of `O=C1CCC[C@@H](C(C(=O)OCc2ccccc2)C(=O)OCc2ccccc2)C1`, the AC50 is reported as 3.16 µM (active).
With `COc1cc(C(=O)NC(=S)Nc2ccc3oc(=O)ccc3c2)cc(OC)c1OC` the AC50 was “inactive”.
With `O=C(Nc1ccccc1)c1ccccc1CC[N+](=O)[O-]` the AC50 was “inactive”.
`COc1ccc(NC(=O)CC2C(=O)N(c3cccc(OC)c3)C(=O)N2C2CCCCC2)cc1` (centres undefined) was tested, and the AC50 was 15.8 µM (active).
`CC[C@@]12CCCN3CCc4c(n(c5ccccc45)[C@](O)(C(=O)OC)C1)[C@H]32` was tested, and the AC50 was “inactive”.
In the case of `Cc1ccc(C2Nc3ccccc3C(=O)N2Cc2ccco2)cc1` (centres undefined), the AC50 is reported as 3.16 µM (active).
In the case of `CCOC(=O)C1=C(O)/C(=C\c2ccc(OC)c(OC)c2)N=C1C`, the AC50 is reported as “inactive”.
For `CC(C)NCCOCCSc1ccc(Cl)cc1`, the AC50 was “inactive”.
For `Cc1noc(C)c1C(=O)N1CCC2(CCCN(C(c3ccccc3)c3ccccc3)C2)CC1`, the AC50 was “inactive”.
In the case of `CNCCC=C1c2ccccc2CCc2ccccc21`, the AC50 is reported as “inactive”.
`O=C(Nc1ccc(S(=O)(=O)N2CCOCC2)cc1)c1ccc(CN2CCc3ccccc3C2)cc1` was tested, and the AC50 was 8.91 µM (active).
With `COc1ccc(N(C(=O)COc2ccccc2OC)S(=O)(=O)c2ccc(C)cc2)cc1` the AC50 was 1 µM (active).
In the case of `Cc1ccccc1-c1nccc(NCc2cccs2)n1`, the activity, negative = inhibition is reported as -17.9% [at 2.29 µM].
For `Clc1ccc(CSCCc2ccncc2)cc1Cl`, the AC50 was 0.0794 µM (active).
`O=c1c(-c2cc(F)cc(F)c2)nc2cncnc2n1Cc1ccccc1Cl` was tested, and the AC50 was 3.98 µM (active).
With `O=C(Nc1ccnc(-c2cccnc2)n1)c1ccccc1Cl` the AC50 was 15.8 µM (active).
With `Cc1ccc(Cn2cnc3c(nnn3Cc3ccc(Cl)cc3)c2=O)cc1` the AC50 was “inactive”.
`COc1ccc(/C(C#N)=C/c2c(-c3ccc(Cl)cc3)nc3c(C)cccn23)cc1` was tested, and the AC50 was 5.01 µM (active).
For `O=c1[nH]c(=O)n([C@@H]2C[C@H](O)[C@H](CO)O2)cc1C(F)(F)F`, the AC50 was “inactive”.
With `O=C(OCc1ccc(Cl)cc1Cl)c1cccnc1Cl` the AC50 was 17.8 µM (active).
`O=C(Nc1ccc2ccccc2c1)[C@H]1C[C@@H]1[C@H](NP(=O)(c1ccccc1)c1ccccc1)c1ccccc1` was tested, and the AC50 was 3.16 µM (active).
In the case of `COCC(=O)N1CCC2(CCCN(C(=O)Nc3cccc(C#N)c3)C2)CC1`, the AC50 is reported as “inactive”.
For `CN(C)c1ncc2ncc(=O)n(CCc3ccccc3)c2n1`, the AC50 was 6.31 µM (active).
For `Cc1cc(NC(=O)c2ccccc2Cl)no1`, the AC50 was “inactive”.
In the case of `Cn1c(=S)c2[nH]c(SCCN3C(=O)c4ccccc4C3=O)nc2n(C)c1=O`, the activity, negative = inhibition is reported as -3.8% [at 11.4 µM].
Work on `CC(=O)OC[C@@H]1O[C@@H](O/N=C2/C[C@@H](O)[C@@H](O)[C@@H]3[C@@H]4C(=O)N(C[C@@H]5CCCO5)C(=O)[C@H]4CC[C@H]23)[C@H](OC(C)=O)[C@H](OC(C)=O)[C@@H]1OC(C)=O` yielded an activity, negative = inhibition of 5.35% [at 11.4 µM].
For `CN(C)CCNC(=O)C(C(=O)c1ccc(F)cc1)n1ccccc1=O` (centres undefined), the AC50 was “inactive”.
In the case of `COC(=O)N1CCC2(CCCN(Cc3nccs3)C2)CC1`, the AC50 is reported as “inactive”.
With `c1ccc2c(Nc3ccncc3)nc(-c3ccoc3)nc2c1` the activity, negative = inhibition was -11.6% [at 2.29 µM].
With `CCCN(CCC)C(=O)[C@@H](CCC(=O)O)NC(=O)c1ccccc1` the AC50 was “inactive”.
For `O=c1c2ccccc2c(-c2ccccc2)nn1-c1ccc(Cl)c(Cl)c1`, the AC50 was 11.2 µM (active).
In the case of `CCN(CC)CCCNC(=O)CC1Sc2ccccc2NC1=O` (centres undefined), the AC50 is reported as “inactive”.
With `COc1ccc(C(=O)N2CCC[C@@]3(CCN(c4cccc(-c5ccccc5)c4)C3)C2)cc1` the AC50 was “inactive”.
With `Cc1sc(NC(=O)/C=C/c2ccc(C(C)C)cc2)c(C#N)c1C` the AC50 was “inactive”.
`COc1cc2c3cc1Oc1cc(ccc1O)C[C@@H]1c4c(cc(OC)c(O)c4Oc4ccc(cc4)C[C@H]3[N+](C)(C)CC2)CC[N+]1(C)C` was tested, and the activity, negative = inhibition was 4.34% [at 11.4 µM].
`COC(=O)c1cc(/C=C/c2ccccc2)on1` was tested, and the AC50 was “inactive”.
With `CC(C)C(=O)Nc1cc2c(cc1C(=O)c1ccccc1)OCCO2` the AC50 was 8.91 µM (active).
With `CCCS(=O)(=O)N1CCCC(C(=O)NCCCOCC)C1` (centres undefined) the AC50 was “inactive”.
For `COC(=O)N1CCC2(CC1)CCN(c1ccncc1)CC2`, the AC50 was “inactive”.
`COc1cc2nc(N3CC=[N+](C(=O)c4ccco4)CC3)nc(N)c2cc1OC` was tested, and the AC50 was “inactive”.
`CCCC[C@H](CC)CN1CN(C[C@@H](CC)CCCC)CC(C)(N)C1` was tested, and the AC50 was “inactive”.
In the case of `CC1(C)O[C@@H]2O[C@H]([C@H](O)CO/N=C3/[C@H]4O[C@@H]4[C@@H](O)[C@H]4[C@H]3CCn3c(=O)n(-c5ccccc5)c(=O)n34)[C@@H](O)[C@@H]2O1`, the activity, negative = inhibition is reported as 15.4% [at 11.4 µM].
For `COCCNc1nc(SCc2ccccc2)nc2sc3c(c12)CCC3`, the AC50 was 3.16 µM (active).
`NCC[C@H](O)C(=O)N[C@H]1C[C@@H](N)[C@@H](O[C@H]2O[C@@H](CN)[C@@H](O)[C@@H](O)[C@@H]2O)[C@@H](O)[C@@H]1O[C@H]1O[C@@H](CO)[C@@H](O)[C@@H](N)[C@@H]1O` was tested, and the AC50 was “inactive”.
In the case of `COC(=O)c1sccc1NC(=O)CSc1ccc(Cl)cc1`, the AC50 is reported as 15.8 µM (active).
With `CN1c2ccccc2C(C)(C)C12C=Nc1c(cc(N3CCOCC3)c3ccccc13)O2` (centres undefined) the AC50 was 1.58 µM (active).
For `CN(C)c1ncc2nc(CCc3ccccc3)c(=O)n(-c3ccccc3)c2n1`, the AC50 was 12.6 µM (active).
For `COc1ccccc1NC(=O)Nc1nc(-c2cccnc2)nc2ccccc12`, the AC50 was “inactive”.
In the case of `CC(=O)N1CCC2(CCCN(Cc3ccccc3)C2)CC1`, the AC50 is reported as “inactive”.
In the case of `Cc1nccn1C[C@@H]1CCc2c(c3ccccc3n2C)C1=O`, the AC50 is reported as “inactive”.
With `Cc1cn2c(-c3ccncc3)nnc2s1` the AC50 was “inactive”.
With `COCCCNC(=O)C1CC(=O)N(Cc2ccc(OC)cc2)C1` (centres undefined) the AC50 was “inactive”.
In the case of `CC(=O)N1CCC2(CCN(Cc3ccncc3)CC2)CC1`, the AC50 is reported as “inactive”.
For `CCN(CC)C(=O)c1ccc(O)c(OC)c1`, the AC50 was “inactive”.
`C=C[C@]1(C)C[C@H](OC(=O)CO)[C@]2(C)C3C(=O)CC[C@]3(CC[C@H]2C)[C@H](C)[C@H]1O` (some centres undefined) was tested, and the activity, negative = inhibition was 4.64% [at 11.4 µM].
In the case of `CC(C)NNC(=O)c1ccncc1`, the AC50 is reported as “inactive”.
`CCOc1cc(/C=C2/C(=O)N(c3ccccc3)N=C2C)ccc1OC(=O)c1ccco1` was tested, and the AC50 was 0.631 µM (active).
With `COc1cccc(-c2nccc(N(C)Cc3ccco3)n2)c1` the activity, negative = inhibition was 2.63% [at 2.29 µM].
`O=C1[C@H]2[C@H]3[C@H](O)[C@H](O)C/C(=N/OCc4ccccc4)[C@H]3CC[C@@H]2C(=O)N1Cc1ccc2c(c1)OCO2` showed an activity, negative = inhibition of -16.6% [at 11.4 µM].
`CN(C)Cc1ccccc1-c1ccc2ncnc(N(C)Cc3ccco3)c2c1` was tested, and the activity, negative = inhibition was -5.32% [at 2.29 µM].
For `COC(=O)[C@@H]1CC[C@H](C)[C@@H](c2ccc(C)cc2)N1C(=O)c1ccc(/C=N\OC[C@@H]2O[C@H](c3ccccc3)C=C[C@@H]2Oc2ccc(OC)cc2)cc1`, the activity, negative = inhibition was -16.2% [at 11.4 µM].
For `O=S(=O)(c1ccc(F)cc1)N1CC2CCCN2c2ccc(C(F)(F)F)cc21` (centres undefined), the AC50 was 10 µM (active).
`CC(C)(C)CC(C)(C)c1ccc(O)c(C[N+](C)(C)[O-])c1` was tested, and the activity, negative = inhibition was 0.733% [at 11.4 µM].
`CCOC(=O)c1ccc(Nc2nc(=O)c3cccnc3s2)cc1` was tested, and the AC50 was 7.94 µM (active).
For `O=C1Cc2c([nH]c3ccc(Br)cc23)-c2ccccc2N1`, the AC50 was “inactive”.
For `CC[C@H]1C2=C3C(CC[C@H]4C(OCc5ccc(F)cc5C(F)(F)F)OC[C@](C)([C@@H]34)N(C(=O)OC(C)(C)C)C2)C(COC)C1COC` (some centres undefined), the AC50 was “inactive”.
In the case of `COc1ncc2nc(-c3cccs3)c(=O)n(CCC#N)c2n1`, the AC50 is reported as “inactive”.
With `O=C(CSc1nc2nc(-c3cccs3)cc(C(F)(F)F)c2c(=O)[nH]1)NCc1ccco1` the AC50 was 0.631 µM (active).
In the case of `N[C@@H](CO)C(=O)NNCc1ccc(O)c(O)c1O`, the AC50 is reported as “inactive”.
For `CCc1ccc(NC(=O)c2cc(C(C)C)on2)cc1`, the AC50 was “inactive”.
For `c1ccc([C@@H]2CN3CCSC3=N2)cc1`, the AC50 was “inactive”.
In the case of `N=C1CCC[C@@H]1C(=S)SCCC(N)=O`, the activity, negative = inhibition is reported as 17.6% [at 11.4 µM].
In the case of `CN1[C@@H](CC(=O)c2ccccc2)CCC[C@@H]1C[C@@H](O)c1ccccc1`, the AC50 is reported as “inactive”.
On the % scale 0 is the no-effect control and ±100 the full control effect.
